Compound activity deposited in PubChem BioAssay by several laboratories.
Sampled rows, rich in hits. Any-hit rate of the full collection: about 4.1%.
Mtb FBA inh: Mtb FBA enzyme inhibitors, primary screen, biochemical, fluorescence, strain H37Rv. purified M. tuberculosis FBA, fluorescence read-out. inhibition, % at 1 µM. hit rate 2.3% among 360,000; in the data active = inhibition above about 27%;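 note: 0% = vehicle and 100% = reference inhibitor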
RecA intein inh: Mtb RecA intein splicing inhibitors, primary screen, biochemical, fluorescence, HTS; Protein RecA (Mycobacterium tuberculosis (strain ATCC 25618 / H37Rv)), P9WHJ3; cell-free RecA intein splicing; inhibition, % (test concentration not listed); hit rate 0.75% among 290,000; in the data active = inhibition above about 30%;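 note: 0% = vehicle wells and 100% = reference inhibitor control wells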
Target sequence (P9WHJ3 whole entry, looked up): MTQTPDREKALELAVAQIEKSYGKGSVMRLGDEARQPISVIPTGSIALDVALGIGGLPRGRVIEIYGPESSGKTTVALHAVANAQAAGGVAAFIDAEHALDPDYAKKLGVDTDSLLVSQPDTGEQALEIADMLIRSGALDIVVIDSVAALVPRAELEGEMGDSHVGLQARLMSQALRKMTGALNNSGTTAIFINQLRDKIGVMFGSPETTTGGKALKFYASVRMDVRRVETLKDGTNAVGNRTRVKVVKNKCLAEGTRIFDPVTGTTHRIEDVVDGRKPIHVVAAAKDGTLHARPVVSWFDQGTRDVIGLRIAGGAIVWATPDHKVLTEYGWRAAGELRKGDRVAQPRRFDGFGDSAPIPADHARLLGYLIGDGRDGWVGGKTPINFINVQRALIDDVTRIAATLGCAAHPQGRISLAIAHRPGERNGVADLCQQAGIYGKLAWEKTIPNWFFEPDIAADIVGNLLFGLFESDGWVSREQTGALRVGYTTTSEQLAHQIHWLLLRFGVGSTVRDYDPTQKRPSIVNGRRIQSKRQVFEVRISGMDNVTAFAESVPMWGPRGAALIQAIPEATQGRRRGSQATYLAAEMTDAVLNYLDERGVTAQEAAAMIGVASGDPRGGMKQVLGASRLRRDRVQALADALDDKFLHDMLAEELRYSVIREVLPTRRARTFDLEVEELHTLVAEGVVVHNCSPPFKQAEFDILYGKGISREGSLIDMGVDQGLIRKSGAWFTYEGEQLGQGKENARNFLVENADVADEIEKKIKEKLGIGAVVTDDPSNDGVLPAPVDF
Rv3671c inh: Rv3671c serine protease inhibitors, primary screen, biochemical, fluorescence polarization, M. tuberculosis H37Rv. inhibition, % at 5.96 µM. hit rate 0.048% among 320,000. AID 2606, 2010; in the data active = inhibition above about 38%;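 note: extracellular domain of Rv3671c used as enzyme; 0% = enzyme with DMSO and 100% = no enzyme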
Mtb UGM inh: M. tuberculosis UGM enzyme inhibitors, primary screen, biochemical, fluorescence polarization, single point | UDP-galactopyranose mutase (Mycobacterium tuberculosis (strain ATCC 25618 / H37Rv)), … | purified UGM, fluorescence polarization probe displacement | inhibition, % at 10 µM | hit rate 0.06% among 320,000 | AID 504406, 2011; in the data active = inhibition above about 10%, passing the limit was not always enough
Vc quorum ag: inducers of Vibrio cholerae quorum light production without autoinducers, primary screen, BH1578 luxS cqsA deficient, single point. V. cholerae BH1578 lux reporter, luminescence, 6 h. hit rate 0.16% among 350,000. activation, % at 18.7 µM. AID 588436, 2011; in the data active = activation mostly above about 9.7%, no sharp cut-off
GDH-TPI counter: GDH-TPI coupling enzyme inhibitors, primary screen, artefact control for M. tuberculosis FBA inhibitor project, biochemical, absorbance, full deck. hit rate 1.2% among 360,000. inhibition, % at 4.8 µM. GDH-TPI coupled enzyme counterscreen, NADH absorbance. AID 588335, 2011; in the data active = inhibition above about 30%;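 note: 0% = DMSO wells and 100% = wells lacking the enzyme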
Active calls of the source: *; i = inactive; · = no result given; + = active, no number.

SMILES	Mtb FBA inh	RecA intein inh	Rv3671c inh	Mtb UGM inh	Vc quorum ag	GDH-TPI counter
CCOc1cc(/C=C/c2nc3ccccc3c(=O)[nH]2)ccc1O	-1	-2	-15	-2	i	21
COc1ccc(C(=O)N/C(=C\c2cn(S(=O)(=O)N(C)C)c3ccccc23)C(=O)NCCCn2ccnc2)cc1	-2	-4	-4	2	-3	14
CCOc1ccc(C(=O)NC(=S)Nc2cccnc2)cc1	0	0	-5	12*	0	-11
Cc1cc(C)c2c(=O)n3c(nc2c1)C(Cc1ccccc1)NC(=O)c1cccnc1-3 (configuration not stated)	-1	·	·	·	-1	5
O=C1NC(=O)C(=CC=Cc2ccccc2)S1	-2	·	·	·	-5	38*
COc1ccc2nc(C)cc(Nc3ccc(C(=O)O)cc3)c2c1	0	1	-10	1	i	3
COc1ccc(CC(NC(C)=O)C(=O)NC2CCN(c3nc(C)cc(C)c3C#N)CC2)c(OC)c1 (configuration not stated)	25	-1	4	-3	5	7
COc1cc(C)ccc1OCCOc1ccccc1Cl	118*	1	-3	0	3	-5
C=CCNc1nnc(Cc2ccc(F)cc2)c(=O)[nH]1	-3	-2	4	0	i	5
O=C(CN1CCN(CC(=O)Nc2cccc(F)c2)CC1)Nc1ccc(-c2ccccc2)cc1	-4	3	5	0	-4	6
COP(=O)(OC)c1nc(-c2ccc(C)cc2)oc1N1CCCCC1	+	-4	3	3	i	16
CC(=O)COc1ccc2cc(-c3ccccc3)c(=O)oc2c1	+	-5	7	1	0	40*
CC(=O)OCC(=O)C1(O)CCC2C3CCC4=CC(=O)CCC4(C)C3(F)C(O)CC21C (configuration not stated)	0	·	·	·	-7	4
CC(C)c1ccc(Oc2cccc3c2S(=O)(=O)N(C2CCCC2)CC(COCc2ccccc2)O3)cc1 (configuration not stated)	6	·	·	·	0	4
O=C(O)C1CCCCN1C(=O)c1cc2c(s1)CCCCC2 (configuration not stated)	0	·	-3	1	-3	4
Cc1ccc(S(=O)(=O)NC(=O)c2ccc(-c3ccc(C)c4ccccc34)o2)cc1	130*	20	-16	-1	i	29
CN(C)C(=O)c1ccc2c(c1[N+](=O)[O-])C(=O)c1ccccc1C2=O	1	55*	-10	2	0	6
COc1ccc(S(=O)(=O)N(C)c2nc3ccccc3n3c(CC(C)C)nnc23)cc1	56*	1	-8	-1	0	12
O=C(Nc1cccc(-c2cnc3ccccc3n2)c1)c1ccccc1	0	-1	1	-3	0	23
OCCCN=c1cc(-c2ccccc2)oc2ccc(Cl)cc12	0	0	3	-1	0	49*
COCCNc1cc(C)nc2c3c(C)cc(C)nc3nn12	+	-327	-1	3	i	4
O=c1[nH]cnc2nc(-c3ccc(N(CCCl)CCCl)cc3)[nH]c12	·	·	·	·	1	47*
CCN1CCN(C(=O)c2cc(-c3ccco3)nc3ccccc23)CC1	130*	·	6	0	-6	12
Cc1ccc(S(=O)(=O)n2c([N+](=O)[O-])cnc2C)cc1C	0	0	10	2	-1	6
O=C(OCc1ccccc1)/C(=C/c1ccccc1Cl)NC(=O)c1ccco1	1	6	1	-1	-1	-2
SMILES	Mtb FBA inh	RecA intein inh	Rv3671c inh	Mtb UGM inh	Vc quorum ag	GDH-TPI counter
COc1ccccc1S(=O)(=O)N(C)C[C@H]1Oc2ncc(Br)cc2C(=O)N([C@H](C)CO)C[C@H]1C	0	·	·	·	-1	2
COc1ccccc1Cc1c(C(C)(C)C)nc2ccc(C)cn12	11	·	·	·	·	·
COc1ccc(Cc2nnc(SCC(=O)N(C)CC(=O)Nc3ccc(C)cc3)o2)cc1	-3	3	-3	-1	29*	4
COc1ccc(Nc2cc(C)nc3ccc(OC)cc23)cc1	2	4	3	2	0	34*
C[C@@H]1CN([C@H](C)CO)S(=O)(=O)c2ccc(C#Cc3ccccc3)cc2O[C@H]1CN(C)C(=O)Nc1ccc2c(c1)OCO2	4	·	·	·	i	18
N#Cc1c(C(F)(F)F)cc(C2CC2)[nH]c1=O	+	-1	-6	3	0	24
COc1ccc(/C(O)=C2/C(=O)C(=O)N(c3ccccn3)C2c2ccc(C(C)C)cc2)cc1 (configuration not stated)	0	0	·	·	i	2
COc1ccc(-c2ccc3oc(-c4ccc(OC)cc4)c(C#CCO)c3c2)cc1	16	1	-8	0	-1	31*
CCOC(=O)c1cc(C)sc1NC(=O)CSC1=NCCS1	3	32*	-7	-1	0	9
CCCCC[C@H](O)/C=C/[C@@H]1[C@@H](C/C=C\CCCC(=O)OC)[C@@H](O)C[C@H]1O	0	41*	7	-5	4	-5
CCCn1c(=NC(=O)c2c(-c3c(F)cccc3Cl)noc2C)c(C(=O)OCC)cc2c(=O)n3ccccc3nc21	·	-3	-11	-2	·	·
CCn1c2ccccc2c2cc(/C(C)=N/O)ccc21	4	7	-3	-1	i	2
CCC(C)(C)NC(=O)C(c1cccc(OC)c1OC)N(C(=O)CCC(=O)Nc1cc(C)on1)C(C)C (configuration not stated)	-1	1	8	1	0	-3
CC(C)CNC(=O)C1(C)CCCN1Cc1ccc(OC(F)(F)F)cc1 (configuration not stated)	-2	·	·	·	i	-3
O=[N+]([O-])c1cc([N+](=O)[O-])c(N2CCCCCC2)cc1NCCO	-6	10	0	1	-6	34*
O=C(N/N=C/c1cc([N+](=O)[O-])cc([N+](=O)[O-])c1O)/C(=C\c1cccs1)NC(=O)c1ccccc1	-6	6	-5	3	0	37*
O=C1CNC(=S)N1Cc1cccc(Cl)c1	3	-1	0	0	0	6
Nc1nc(NCc2ccco2)nc(NCCO)c1[N+](=O)[O-]	-5	0	3	-1	1	32*
COc1cccc(/C=N/n2c(COc3ccccc3)n[nH]c2=S)c1	-2	-1	-5	-1	-1	-3
CC(C)(C)Nc1ncnc2sc(-c3ccccc3)cc12	20	-5	-8	-3	-1	16
Nc1ccc(Cl)cc1C(=O)OCC(=O)NC1CCS(=O)(=O)C1 (configuration not stated)	90*	-1	-5	-2	0	17
O=C(NCc1nnnn1-c1ccc(F)cc1)c1ccc2c(c1)OCO2	1	·	·	·	0	6
